Measurements reported in PubChem BioAssay (NCATS).
Results filed as inconclusive are left out. Entries that show only a call come without a potency. Values without a mark were called inactive. Active and inactive are the calls of the source. The call rests on the fitted dose curve; in most records, active means well fitted curve in the direction sought with a large enough effect; inconclusive means small, poorly fitted or top-dose-only effect, or another doubt; inactive means no such curve, though single readings can be large; an effect the other way counts as inactive or inconclusive.

Tests used:
[1] = molecular target: Rap guanine nucleotide exchange factor 3 (Homo sapiens) (UniProt O95398); experiment: Confirmatory qHTS for antagonist of cAMP-regulated guanine nucleotide exchange factor 3 (EPAC1) (AID 1645880); further: nearly all actives have a fitted effect of over 55% in size; further: potency means the concentration at half of the fitted maximal effect
Outline: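 Nucleotide exchange uses 100 nM EPAC1, 250 nM RAP1B-BODIPY-GDP and 50 uM GDP, with compounds in a concentration-titration series. After 5 min at room temperature, fluorescence (480 nm ex/540 nm em) is read every 5 min for 30 min. Data are normalized to control ATA and DMSO.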

[2] = molecular target: Rap guanine nucleotide exchange factor 3 (Homo sapiens) (UniProt O95398); experiment: Confirmatory qHTS for agonist of cAMP-regulated guanine nucleotide exchange factor 3 (EPAC1) (AID 1645881); further: nearly all actives have a fitted effect of over 75% in size; further: potency means the concentration at half of the fitted maximal effect;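 on activation: EPAC1 catalysed release of BODIPY-GDP from Rap1B seen as fluorescence loss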
[3] = molecular target: Rap guanine nucleotide exchange factor 4 (Homo sapiens) (UniProt Q8WZA2); experiment: Confirmatory qHTS for agonist of cAMP-regulated guanine nucleotide exchange factor 4 (EPAC2) (AID 1645884);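 further: nucleotide exchange releases bodipy-GDP from Rap1 and this lowers its fluorescence; nearly all actives have a fitted effect of over 65% in size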; further: potency means the concentration at half of the fitted maximal effect
[4] = molecular target: Rap guanine nucleotide exchange factor 4 (Homo sapiens) (UniProt Q8WZA2); experiment: Confirmatory qHTS for antagonist of cAMP-regulated guanine nucleotide exchange factor 4 (EPAC2) (AID 1645885); further: nearly all actives have a fitted effect of over 25% in size
[5] = molecular target: Rap guanine nucleotide exchange factor 3 (Homo sapiens) (UniProt O95398); experiment: Counterscreen qHTS for antagonist of cAMP-regulated guanine nucleotide exchange factor 3 (EPAC1) (AID 1645888);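 further: fluorescence loss as bound BODIPY-GDP is released from Rap1B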
Outline: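 Rap1B-BODIPY-GDP 250 nM + GDP 50 uM; cpds 7-pt, final 9.74 nM–152 uM (activator mode) or from 7.32 nM upwards (inhibitor mode); RT; FI 480/540 nm at 5 and 30 min, then ± cAMP, reread.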

Sequence of Rap guanine nucleotide exchange factor 4 (Homo sapiens) (Q8WZA2 whole entry, looked up): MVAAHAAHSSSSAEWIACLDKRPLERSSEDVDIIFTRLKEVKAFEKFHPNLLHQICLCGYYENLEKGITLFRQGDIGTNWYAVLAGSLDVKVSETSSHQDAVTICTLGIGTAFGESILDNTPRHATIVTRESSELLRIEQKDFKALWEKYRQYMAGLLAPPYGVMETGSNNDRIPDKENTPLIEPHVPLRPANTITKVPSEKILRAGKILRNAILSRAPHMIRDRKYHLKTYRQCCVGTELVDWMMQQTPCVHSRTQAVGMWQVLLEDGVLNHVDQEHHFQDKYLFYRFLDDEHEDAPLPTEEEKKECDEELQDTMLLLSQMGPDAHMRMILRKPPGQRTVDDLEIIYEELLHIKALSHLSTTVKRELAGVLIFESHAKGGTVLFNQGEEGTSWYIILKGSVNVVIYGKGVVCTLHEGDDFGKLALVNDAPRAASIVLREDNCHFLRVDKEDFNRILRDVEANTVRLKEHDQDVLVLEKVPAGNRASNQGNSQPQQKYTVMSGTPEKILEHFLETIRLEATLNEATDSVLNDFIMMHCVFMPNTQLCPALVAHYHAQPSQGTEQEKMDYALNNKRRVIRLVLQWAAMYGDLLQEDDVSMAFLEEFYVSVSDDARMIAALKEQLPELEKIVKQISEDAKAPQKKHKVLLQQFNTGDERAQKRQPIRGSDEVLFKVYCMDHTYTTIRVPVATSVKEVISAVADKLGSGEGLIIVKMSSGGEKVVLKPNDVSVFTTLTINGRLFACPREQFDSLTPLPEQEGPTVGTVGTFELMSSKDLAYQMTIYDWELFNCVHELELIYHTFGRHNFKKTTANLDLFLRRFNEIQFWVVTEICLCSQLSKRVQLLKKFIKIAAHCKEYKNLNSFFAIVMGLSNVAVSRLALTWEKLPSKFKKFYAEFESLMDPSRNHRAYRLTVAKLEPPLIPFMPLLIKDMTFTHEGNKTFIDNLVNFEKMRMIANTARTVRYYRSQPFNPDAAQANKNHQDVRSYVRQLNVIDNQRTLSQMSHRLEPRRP
Sequence of Rap guanine nucleotide exchange factor 3 (Homo sapiens) (O95398 whole entry, looked up): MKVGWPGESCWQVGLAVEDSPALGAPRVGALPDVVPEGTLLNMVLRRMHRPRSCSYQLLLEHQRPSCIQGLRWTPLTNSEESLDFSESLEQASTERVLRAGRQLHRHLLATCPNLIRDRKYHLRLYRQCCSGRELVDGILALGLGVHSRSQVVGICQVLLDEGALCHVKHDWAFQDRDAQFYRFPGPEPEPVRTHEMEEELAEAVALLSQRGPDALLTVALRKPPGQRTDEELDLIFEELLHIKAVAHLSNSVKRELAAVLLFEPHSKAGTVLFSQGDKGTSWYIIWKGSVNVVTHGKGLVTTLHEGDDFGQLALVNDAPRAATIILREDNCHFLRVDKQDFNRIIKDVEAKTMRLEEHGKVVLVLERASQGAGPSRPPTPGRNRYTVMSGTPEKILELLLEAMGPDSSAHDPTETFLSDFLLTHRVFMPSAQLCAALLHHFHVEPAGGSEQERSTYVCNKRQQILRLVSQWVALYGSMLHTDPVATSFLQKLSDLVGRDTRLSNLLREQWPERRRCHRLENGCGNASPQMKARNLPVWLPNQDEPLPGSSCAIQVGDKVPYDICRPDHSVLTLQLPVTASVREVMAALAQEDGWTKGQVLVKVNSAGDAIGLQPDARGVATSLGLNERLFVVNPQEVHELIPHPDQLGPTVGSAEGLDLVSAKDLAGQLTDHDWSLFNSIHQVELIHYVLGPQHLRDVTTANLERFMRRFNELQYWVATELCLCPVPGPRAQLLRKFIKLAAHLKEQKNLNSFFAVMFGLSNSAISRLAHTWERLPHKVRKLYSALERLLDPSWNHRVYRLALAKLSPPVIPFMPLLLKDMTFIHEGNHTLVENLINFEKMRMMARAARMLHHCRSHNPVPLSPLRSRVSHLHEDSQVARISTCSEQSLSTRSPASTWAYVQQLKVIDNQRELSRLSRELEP

## O=C(c1ccco1)N(Cc1cccc([N+](=O)[O-])c1)c1ccc(Br)cc1
[1]
  Potency: inactive
[2]
  Potency: inactive
[3]
  Potency: inactive
[4]
  Potency: inactive
[5]
  Potency: inactive

## CCc1cc2c(-c3ccccc3)cc(=O)oc2cc1OCC(=O)NCC1CCC(C(=O)O)CC1 (stereo not given)
[1]
  Potency: inactive
[2]
  Potency: inactive
[3]
  Potency: inactive
[4]
  Potency: inactive
[5]
  Potency: inactive

## Cn1cc(CNCc2cn(C)nc2-c2ccc(C3CCCCC3)cc2)cn1
[1]
  Potency: inactive
[2]
  Potency: inactive
[3]
  Potency: inactive
[4]
  Potency: inactive
[5]
  Potency: inactive

## CCc1nc2c(OCc3ccc(Cl)cc3)cccn2c1N(C)C(=O)c1ccccc1F
[1]
  Potency: inactive
[2]
  Potency: inactive
[3]
  activation: 3.03% [at 17.1 µM, percent relative to cAMP agonist control]
[4]
  Potency: inactive
[5]
  activity change, negative = inhibition: -10.9% [at 30.8 µM]

## N#C/C(=C/c1ccc(O)c(O)c1)c1nc2ccccc2[nH]1
[1]
  Potency: 6.01 µM (active)
[2]
  Potency: inactive
[3]
  Potency: inactive
[4]
  Potency: inactive
[5]
  Potency: inactive

## Cc1ccc(S(=O)(=O)Nc2cc(=O)[nH]c(SCC(=O)Nc3cccc(C)c3)n2)cc1
[1]
  Potency: inactive
[2]
  Potency: inactive
[3]
  activation: 4.73% [at 17.1 µM, percent relative to cAMP agonist control]
[4]
  Potency: inactive
[5]
  activity change, negative = inhibition: -4.46% [at 30.8 µM]

## N#C/C(=C\c1ccc(O)c([N+](=O)[O-])c1)c1nc2ccccc2s1
[1]
  Potency: 33.8 µM (active)
[2]
  Potency: inactive
[3]
  Potency: inactive
[4]
  Potency: inactive
[5]
  Potency: inactive

## Cc1ccc(S(=O)(=O)/N=C2\SC(CC(=O)Nc3ccc(F)cc3)C(=O)N2c2ccccc2)cc1 (stereo not given)
[1]
  Potency: inactive
[2]
  Potency: inactive
[3]
  activation: 3.37% [at 17.1 µM, percent relative to cAMP agonist control]
[4]
  Potency: inactive
[5]
  activity change, negative = inhibition: -39.2% [at 30.8 µM]

## COc1ccc(NS(=O)(=O)c2ccc3[nH]c4c(c3c2)CCCCCC4)cc1
[1]
  Potency: inactive
[2]
  Potency: inactive
[3]
  Potency: inactive
[4]
  outcome: inactive [at 12.7 µM]
[5]
  Potency: inactive

## COc1cc(/C=C2\SC(=S)N(NS(=O)(=O)c3ccccc3)C2=O)cc(OC)c1OC
[1]
  Potency: 15.1 µM (active)
[2]
  Potency: inactive
[3]
  Potency: inactive
[4]
  Potency: inactive
[5]
  Potency: inactive

## O=C(CCN1C(=O)S/C(=C\c2ccccc2)C1=O)Nc1ccc(S(=O)(=O)Nc2nccs2)cc1
[1]
  Potency: 39.8 µM (active)
[2]
  Potency: inactive
[3]
  activation: 1.67% [at 17.1 µM, percent relative to cAMP agonist control]
[4]
  Potency: inactive
[5]
  activity change, negative = inhibition: -0.356% [at 30.8 µM]

## COCCN(CCOC)Cc1cc(=O)oc2cc(C)c(C)cc12
[1]
  Potency: inactive
[2]
  Potency: inactive
[3]
  activation: 2.1% [at 17.1 µM, percent relative to cAMP agonist control]
[4]
  Potency: inactive
[5]
  activity change, negative = inhibition: -13% [at 30.8 µM]

## COc1ccc(C)cc1NC(=O)CSc1nc(=O)n(Cc2ccco2)c2c1CCC2
[1]
  Potency: 84.9 µM (active)
[2]
  Potency: inactive
[3]
  Potency: inactive
[4]
  Potency: inactive
[5]
  Potency: inactive

## COc1ccc(S(=O)(=O)N2CCOC23CCN(S(=O)(=O)c2cccs2)CC3)cc1
[1]
  Potency: inactive
[2]
  Potency: inactive
[3]
  activation: 4.26% [at 17.1 µM, percent relative to cAMP agonist control]
[4]
  Potency: inactive
[5]
  activity change, negative = inhibition: -10.2% [at 30.8 µM]

## CCCOc1cccc(C2C(C(=O)c3cccs3)=C(O)C(=O)N2Cc2cccnc2)c1 (stereo not given)
[1]
  Potency: inactive
[2]
  Potency: inactive
[3]
  activation: 2.94% [at 17.1 µM, percent relative to cAMP agonist control]
[4]
  Potency: inactive
[5]
  activity change, negative = inhibition: -13.9% [at 30.8 µM]

## COc1ccc(N/C=C2\CCc3ccccc3C2=O)cc1
[1]
  Potency: inactive
[2]
  Potency: 89.1 µM (active)
[3]
  Potency: 100 µM (active)
[4]
  Potency: inactive
[5]
  Potency: inactive

## Cc1ccc(C)c(N(C)C(=O)c2cn(C)c(=O)c3ccccc23)c1
[1]
  Potency: inactive
[2]
  Potency: inactive
[3]
  Potency: inactive
[4]
  Potency: inactive
[5]
  Potency: inactive

## COc1ccc2c(c1)CC/C(=C\Nc1ccc3c(c1)OCO3)C2=O
[1]
  Potency: inactive
[2]
  Potency: 112 µM (active)
[3]
  Potency: 100 µM (active)
[4]
  Potency: inactive
[5]
  Potency: inactive

## Cc1ccc(Sc2ccc(S(=O)(=O)Nc3ccc(C(=O)O)cc3)cc2)cc1C
[1]
  Potency: 67.5 µM (active)
[2]
  Potency: inactive
[3]
  Potency: inactive
[4]
  Potency: inactive
[5]
  Potency: inactive
